# Pf growth 48h – P. falciparum growth inhibition at 48 hours (one generation); P. falciparum luciferase growth in erythrocytes, 48 h; Potency, µM (series often up to 28.7 µM), inactives show at the top dose activity change, negative = inhibition, most hits filed as inhibitors; 5.9% of 310,000 active; note: potency is the fitted concentration of half-maximal effect; % is set by controls: 0 for no effect and ±100 for the full control effect
#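 Growth was read as firefly luciferase luminescence after a 48 h, 37 C, 5% CO2 exposure of compounds to reporter-bearing P. falciparum cultures (0.1% parasitemia, 2% hematocrit final) in Albumax-supplemented RPMI 1640.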
# Pf growth 96h – P. falciparum growth inhibition at 96 hour, primary screen for plastid delayed-death inhibitors. P. falciparum luciferase reporter growth, 96 h. Potency, µM (titrated, usually from 28.7 µM), without a hit: at the top dose activity change, negative = inhibition, hits mostly inhibitors. 6.9% of 320,000 active; note: potency is the fitted concentration of half-maximal effect; % is set by controls: 0 for no effect and ±100 for the full control effect
#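 P. falciparum expressing integrated firefly luciferase grown in erythrocytes (2% hematocrit, 0.05% parasitemia final) with compounds for 96 hours at 37 C, 5% CO2. Growth inhibition read as loss of luminescence after adding luciferase detection reagent.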
# CHX counter – affects cycloheximide protein synthesis inhibition readout, counter-screen | cell reporter, cycloheximide protein synthesis inhibition counterscreen | max response, % | 12% of 300,000 active; in the data active = max response mostly above about 13%, no sharp cut-off; inactive = mostly below about 14%; note: read at 38.3 µM for the half of the compounds with a filed dose; 0% is about no effect
# NS1 inh – blocks influenza NS1 protein function; 0.4% of 270,000 active; AID 2326; Potency, µM (top dose mostly 46.1 µM), for the others: at the top dose activity, positive = more growth; calls by dose curve; note: potency is the fitted concentration of half-maximal effect; actives are rising curves; nearly all actives have a fitted effect of over 50% in size
#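 Growth recovery, yeast-based: influenza A NS1 expressed in S. cerevisiae causes slow growth, and suppressors are detected by OD600. The parent strain without NS1 is used as positive control.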
# Shiga toxin inh – Shiga toxin inhibition. Vero cells, Shiga toxin protein synthesis inhibition reporter. inhibition, % at 38.7 µM. AID 2315. 9.2% of 290,000 active; in the data active = inhibition mostly above about 28%, no sharp cut-off; inactive = mostly below about 43%; note: 0% is about no effect
# Sm TGR inh – S. mansoni TGR enzyme inhibition; purified TGR, DTNB reduction, TNB absorbance 405 nm; AID 485364; Potency, µM (highest dose often 114 µM), without a hit: at the top dose activity change, negative = inhibition, most hits filed as inhibitors; 3% of 360,000 active; note: potency is the fitted concentration of half-maximal effect; % is set by controls: 0 for no effect and ±100 for the full control effect; nearly all actives have a fitted effect of over 60% in size
#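 Kinetic colorimetric format: TGR-catalysed, NADPH-driven DTNB reduction monitored via TNB absorbance. Enzyme dispensed at 20 nM; compound exposure 15 min at room temperature before reaction start.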
# * hit, by the source's call; ? = inconclusive; · = no result given; [ ] = another dose, or the depositor's remark. Shown are actives, neighbours in structure and some others; about 21% of the full set was active somewhere. Unless noted, calls come from the whole dose curve; as a rule, active = well fitted curve in the direction sought with a large enough effect; inconclusive = small, poorly fitted or top-dose-only effect, or another doubt; inactive = no such curve, though single readings can be large; an effect the other way counts as inactive or inconclusive.
SMILES,Pf growth 48h,Pf growth 96h,CHX counter,NS1 inh,Shiga toxin inh,Sm TGR inh
COc1ccc2nc(NNC(=O)COc3ccccc3)sc2c1,0%,56%,1,4%,-3,8%
CSc1ccc(CCNC(=O)C2CCN(c3ncnc4c3nc3n4CCCCC3)CC2)cc1,·,·,·,·,·,-4%
COc1ccc(-c2ccc(-c3noc(-c4ccco4)n3)c(OC)n2)cc1,49%,-10%,23*,15%,51*,-21%
Cn1ncc(Br)c1C(=O)N/N=C/c1cccc(OC2CSC2)c1,-8%,-47%,4,-11%,26*,0%
CCOC(=O)c1ccc2c(c1)[n+](CC)c(C)n2-c1ccccc1,?,?,-5,2%,-10,·
COc1cccc(NC(=O)CCNS(=O)(=O)c2ccc3c(c2)CCCC(=O)N3)c1,·,·,·,·,·,4%
COc1ccc(/C=N/OC/C(O)=C(\C#N)c2nc3ccccc3[nH]2)cc1OC,-5%,-11%,5,6%,9,1%
Cc1ccccc1NC(=O)Cc1c(O)c2ccccc2[nH]c1=O,11%,32%,-3,9%,-4,-4%
COc1nc(Nc2nc3ccccc3c(=O)[nH]2)nc2ccc(C)cc12,2.6µM*,?,2,-6%,-8,-2%
Nc1nc(-c2ccc(Cl)cc2)cc(C(F)(F)F)n1,27%,7.4µM*,-1,5%,3,1%
O=C(CSc1nnc(-c2ccccc2)n1Cc1ccccc1)N1CCOCC1,1%,15%,-3,-4%,24,13%
Cc1ccc(C)c(C(=O)COC(=O)c2cc([N+](=O)[O-])ccc2N2CCOCC2)c1,?,15µM*,·,·,·,-1%
Cc1cc(C)c(S(=O)(=O)/N=C2\C=C(Nc3ccc(C(=O)O)cc3)C(=O)c3ccccc32)c(C)c1,9.3µM*,18%,6,-12%,24,?
CCOc1ccc(N(CC(=O)Nc2cccnc2)S(C)(=O)=O)cc1,-3%,-29%,-5,5%,-18,·
O=C(c1ccco1)N1CCN(Cc2c(F)cccc2Cl)CC1,32%,17%,39*,-4%,50*,-37%
S=c1nccc(-c2ccc3c(c2)CCO3)[nH]1,24%,-9%,-3,15%,-7,35µM*
O=C(Nc1nnc(CCc2ccccc2)s1)c1cccs1,31%,38%,6,-13%,10,2%
COc1cccc(-c2nc3c(c(SCC(=O)N4CCOCC4)n2)Cc2c(CO)cnc(C)c2O3)c1,?,13µM*,0,5%,27,?
COc1ccc(-c2nc(C)c(CCNC(=O)c3c(F)cccc3F)s2)cc1,·,·,·,·,·,2%
COc1ccc(NC(=O)CN(C)C(=O)/C=C/c2cn(-c3ccccc3)nc2-c2ccc(F)cc2)cc1,?,?,·,·,·,3%
COc1ccccc1CCNS(=O)(=O)CCNC(=O)c1ccccc1,8%,0%,·,·,·,3%
CCNC(=O)C1CN(S(=O)(=O)c2ccccc2)CCN1S(=O)(=O)c1ccccc1 (centres undefined),12%,2.3µM*,10,3%,-5,2%
COC(=O)CCc1sc(Nc2ccc(OC)cc2)nc1-c1ccc(OC)cc1,·,·,·,·,·,-3%
C/C(=N\OCc1nc2ccccc2c(=O)n1/N=C/c1cc(C)cc([N+](=O)[O-])c1O)c1ccccc1,6.6µM*,?,21*,-38%,27,-35%
C[C@@H](C(=O)NCCc1ccccc1F)N1C(=O)N2CCc3c([nH]c4ccccc34)[C@@]2(C)C1=O,-30%,?,23*,-27%,30*,-13%
SMILES,Pf growth 48h,Pf growth 96h,CHX counter,NS1 inh,Shiga toxin inh,Sm TGR inh
CCOC(=O)C1CCN(C(=O)CC2(CC(=O)O)CCCC2)CC1,22%,41%,1,1%,-17,-26%
CNC(=O)c1ccc(Nc2nnc(C)c3ccccc23)cc1,11%,112%,1,11%,7,2%
O=C(NC1=NCCS1)c1ccccc1,68%,?,17,2%,20,2%
O=C(Nc1ccc2c(c1)OCCO2)c1cccs1,97%,2.6µM*,55*,-10%,47*,0%
Cc1cc(NC(=O)c2noc3c2CCc2ccccc2-3)no1,37%,-12%,-2,-4%,7,0%
Cc1c(Cl)cccc1NC(=O)Cn1c(CCC(=O)O)ccc1-c1ccccc1,9%,-17%,-2,4%,-7,?
COCCn1c(SCC(=O)Nc2cccc(OC)c2)nnc1-c1ccccc1,-2%,2.3µM*,-3,6%,-7,1%
CCN1CCC(N(Cc2ccc(F)cc2)C(=O)Nc2cccc(C(F)(F)F)c2)CC1,·,·,·,·,·,10%
NNC(=O)[C@H]1C[C@@H]1c1ccccc1,5%,20%,-1,-10%,-18,-9%
CC(=O)C1=C(O)C(=O)N(CCCN2CCOCC2)C1c1ccccc1[N+](=O)[O-] (centres undefined),-13%,-2%,35*,0%,105*,45µM*
Cc1ccccc1CNC(=O)Nc1ccc(Cl)cc1,109%,7%,34*,0%,69*,-19%
Cc1cccc(NC(=O)CSc2nnc(CNC(=O)c3ccco3)o2)c1,21%,10µM*,-1,10%,-2,-2%
CCC(C)/C(C)=N/NC(=O)c1ccc(CSc2nc3ccccc3s2)cc1 (centres undefined),22%,-3%,20*,?,34,3%
CCn1ccc(C(=O)N2CCOCC2)n1,-8%,8%,11,-2%,-13,·
CCCc1cc(=O)[nH]c(SCC(=O)c2c(N)n(C3CC3)c(=O)[nH]c2=O)n1,-13%,-18%,·,·,·,-5%
Cc1ccc2[nH]c(=O)c(CN(CCO)Cc3nnnn3CCc3ccccc3)cc2c1,8%,8.3µM*,-2,-8%,-2,-1%
CSCc1cc(N(C)c2ccccc2)nc(-c2ccccn2)n1,-6%[0.00184 µM],?,-4,-35%,-11,-1%
COc1ccc(CCNC(=O)CSc2ccc(-c3ccco3)nn2)cc1,-12%,-26%,0,·,59,13µM*
CC1=C(C(=O)Nc2ccccc2C)C(c2sccc2C)n2ncnc2N1 (centres undefined),·,·,·,·,·,-1%
COc1cc(/C=N/NC(=O)c2cccc([N+](=O)[O-])c2)cc(OC)c1O,4%,-2%,-2,·,26,-12%
Cc1ccc(SCC(=O)NNC(=O)c2ccccc2)c(C)c1,-9%,13%,-2,1%,22,3%
C#CCOCCOCCOCCNc1nc(N2CCN(C(=O)CCCCCCCCCCNC(=O)[C@H](CCCCN)n3cc(C[C@@H](C)CC)nn3)CC2)nc(N2CCN(C(=O)CCCCCCCCCCNC(=O)[C@@H]([C@H](C)O)n3cc(C)nn3)CC2)n1,2.1µM*,0.37µM*,·,·,·,7%

# Screening data as filed in PubChem.
